Screening data (PubChem BioAssay)
KKLEB cytotox = counter-screen for CF NF-kB inhibitors: cytotoxicity | KKLEB CF airway cells viability, ATPlite luminescence, overnight; hits give low values; cells stimulated with P. aeruginosa culture filtrate | activity change (cytotoxicity), % at 5 µM | actives 0.36% (n = 360,000) | AID 602141;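 active = corrected activity change at or below -50% at 5 µM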
CF NFkB block = cystic fibrosis NF-kB activation inhibition. inhibition, % at 5 µM. AID 588850. actives 0.86% (n = 360,000). KKLEB NF-kB-GFP reporter, PAF-induced, GFP fluorescence overnight;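 active = at least 50% inhibition at 5 µM, scaled per plate between neutral and stimulator controls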;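 also: PAF is a Pseudomonas aeruginosa culture filtrate used as stimulus; plate controls were PAF-stimulated DMSO wells for no effect and unstimulated DMSO wells for full effect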
HIF-2a block = inhibitors of HIF-2a | inhibition, % at 18.8 µM | actives 0.72% (n = 360,000) | 786-0 RCC cells HIF-2a reporter, luciferase luminescence, overnight;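 active = inhibition of the luminescence signal of 40% or more relative to plate controls, in a single-dose primary screen at 18.75 µM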
Shn3 3UTR inh = Schnurri-3 reporter inhibition in Clone20 osteoblasts. inhibition, % at 12.5 µM. Clone20 osteoblast Shn3 3'UTR firefly luciferase, 24 h. actives 0.52% (n = 360,000);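 active = mean inhibition of at least 75% with every replicate also reaching 75%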;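 also: 0% = median of neutral control wells and 100% = pilot-screen positive control compound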
TRPM1 prom inh = reduces MITF-dependent TRPM1 promoter luciferase signal | SK-MEL-5 TRPM1 promoter luciferase, 24 h | inhibition, % at 12.5 µM | actives 0.83% (n = 330,000);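 active = mean inhibition across replicates of 60% or more, whatever share of single replicates reaches that level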
Peg3 prom inh = reduces Peg3 promoter-driven luciferase expression in HeLa; HeLa PEG-Prom luciferase reporter, luminescence, overnight; inhibition, % at 20 µM; actives 1.7% (n = 360,000); AID 588405;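 active = inhibition of at least 50% at 20 µM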
Mdm2-MdmX confirm = confirmation of inhibitors of human Mdm2/MdmX interaction, set 2; shares compounds with HIF-2a block; AID 504601; actives 99% (n = 740); SaOS-2 split-luciferase Mdm2/MdmX complementation, luminescence; inhibition, % at 8 µM;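 active = mean inhibition of the luminescence signal across two replicates at or above 26 percent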
Target sequence (O15151 whole entry, looked up): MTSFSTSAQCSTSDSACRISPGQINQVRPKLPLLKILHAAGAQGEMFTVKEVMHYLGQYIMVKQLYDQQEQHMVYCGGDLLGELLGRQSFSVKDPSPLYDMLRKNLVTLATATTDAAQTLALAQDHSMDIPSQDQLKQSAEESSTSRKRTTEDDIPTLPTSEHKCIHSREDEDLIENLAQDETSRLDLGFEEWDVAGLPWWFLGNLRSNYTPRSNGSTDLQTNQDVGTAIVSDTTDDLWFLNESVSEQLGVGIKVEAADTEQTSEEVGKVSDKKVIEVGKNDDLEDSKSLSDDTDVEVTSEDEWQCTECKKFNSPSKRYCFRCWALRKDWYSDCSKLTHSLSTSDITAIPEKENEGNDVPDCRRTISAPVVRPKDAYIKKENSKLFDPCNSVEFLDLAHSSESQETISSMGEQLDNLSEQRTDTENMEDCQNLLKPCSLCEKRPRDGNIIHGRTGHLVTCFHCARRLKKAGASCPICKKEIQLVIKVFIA
Target sequence (Q00987 whole entry, looked up): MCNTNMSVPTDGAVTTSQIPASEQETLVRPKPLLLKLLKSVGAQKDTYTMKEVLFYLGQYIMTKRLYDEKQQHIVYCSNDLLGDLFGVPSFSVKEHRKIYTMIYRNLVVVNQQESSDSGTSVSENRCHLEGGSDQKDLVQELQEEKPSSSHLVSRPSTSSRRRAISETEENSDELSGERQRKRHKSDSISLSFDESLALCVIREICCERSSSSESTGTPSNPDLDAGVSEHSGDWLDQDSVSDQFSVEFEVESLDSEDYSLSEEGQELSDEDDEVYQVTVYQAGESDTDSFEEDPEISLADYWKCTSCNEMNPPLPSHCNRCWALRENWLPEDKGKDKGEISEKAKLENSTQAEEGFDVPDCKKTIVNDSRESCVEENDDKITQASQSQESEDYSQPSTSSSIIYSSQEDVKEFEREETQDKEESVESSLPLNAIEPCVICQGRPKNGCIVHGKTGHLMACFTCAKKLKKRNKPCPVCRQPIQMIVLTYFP
HIF-2a conf = HIF-2a inhibition, single concentration confirmation; shares compounds with HIF-2a block; 786-0 RCC cells, HIF-2a luciferase reporter luminescence, overnight; inhibition, % at 18.8 µM; actives 56% (n = 1,800);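 active = mean inhibition across four replicates of at least 40 percent at the single tested concentration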
HIF-1a cs = inhibits HIF-1a reporter, a counter-screen for HIF-2a inhibitors; shares compounds with HIF-2a block; MiaPaCa-2 HIF-1a luciferase reporter, desferoxamine, overnight; inhibition, % at 18.8 µM; actives 72% (n = 1,800);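 active = mean inhibition of the reporter signal across four replicates at the single tested dose of 50% or more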
The depositor's hits bear a star; · = not tested or not shown. Hits are enriched below; roughly 2.8% of the tested compounds scored in any of these assays.

SMILES | KKLEB cytotox | CF NFkB block | HIF-2a block | Shn3 3UTR inh | TRPM1 prom inh | Peg3 prom inh | HIF-2a conf | HIF-1a cs | others
COc1cc2c(cc1/C=C/[N+](=O)[O-])OCO2 | -3 | 26 | 71* | 71 | 79* | 110* | 79* | 98*
CCCC[C@@H](C)C[C@@H](C)C(=O)N(C)[C@@H](CC(C)C)C(=O)N[C@H](C(=O)N(C)[C@H](C(=O)N1C[C@@H](O)C[C@H]1C(=O)N1C(=O)C=C[C@@H]1C)C(C)C)C(C)OC(C)=O (stereo not given in full) | -88* | 84* | 53* | 85 | 100* | 92* | · | · | Mdm2-MdmX confirm=100*
CC=CC(C)=CC(C)C(=O)CC(O)CC1CC(=O)NC(=O)C1 (stereo not given) | -12 | 26 | 30 | 22 | · | 35 | · | ·
CCC(C)(O)C(=O)OC1C(=O)OC2CC3C(C)=CC(O)C(O)C3(C)C3C4(O)OCC23C1C(C)C4O (stereo not given) | 5 | 35 | 46* | 5 | · | 95* | 45* | 102*
CC(=O)O[C@H]1[C@H]2O[C@]23[C@@H]2CC[C@]4(O)C[C@@H](O)CC[C@]4(C)C2CC[C@]3(C)[C@H]1c1ccc(=O)oc1 (stereo not given in full) | -54* | 82* | 76* | 12 | 79* | 101* | 43* | 106* | Mdm2-MdmX confirm=87*
Cc1nc2cc(-c3ccccc3)nn2c(C)c1CCC(=O)N1CCC2(CC1)OCCO2 | -6 | 2 | 70* | 40 | 41 | -41 | 81* | 36
CN(C)c1ccc(/C=C/[N+](=O)[O-])cc1 | 0 | 4 | 11 | -15 | 6 | -17 | · | ·
COc1cc2c(cc1OC)CN(c1ccc([N+](=O)[O-])c(C(F)(F)F)c1)CC2 | -9 | -12 | 46* | 61 | -2 | 27 | -12 | 36
COc1cc(/C=C/[N+](=O)[O-])ccc1OC(=O)c1cccnc1 | 1 | 34 | 42* | -8 | 32 | 88* | 54* | 45
CNc1ccc2oc(C[C@H]3O[C@@]4(CC[C@H]3C)O[C@H]([C@H](C)C(=O)c3ccc[nH]3)[C@H](C)C[C@H]4C)nc2c1C(=O)O | -55* | 36 | 87* | 97* | 102* | 91* | · | · | Mdm2-MdmX confirm=102*
COC(=O)C1=C(c2ccc(S(C)(=O)=O)cc2)C[C@@H]2CC[C@H]1N2C(=O)NCc1ccc(C(F)(F)F)cc1 | -7 | -20 | 14 | 4 | 2 | 7 | · | ·
O=C(/C=C/c1c[nH]c2ccccc12)c1c(O)n(CCc2ccccc2)c(=O)[nH]c1=O | 2 | -190 | 14 | -13 | 11 | -33 | · | ·
O=C(Nc1ccc(OC(=O)N2CCCCC2)cc1)N1CCOCC1 | 7 | 15 | 72* | 60 | 66* | 16 | 76* | 51*
CC(N)C(=O)NC1C2C(=C(O)CC(O)C2O)C(=O)OC1(C)C(Cl)Cl (stereo not given) | -31 | 87* | 45* | 96* | 66* | 96* | 57* | 104*
C[C@H]1[C@@H](OS(=O)(=O)O)C[C@@H]2C[C@H]([C@@H](O)c3cc(=O)[nH]c(=O)[nH]3)NC3=NC[C@H]1N32 | -10 | 76* | 54* | 98* | 74* | 97* | 23 | 105*
Oc1ccccc1-[n+]1c(-c2ccccc2)cc(-c2ccccc2)cc1-c1ccccc1 | 15 | -15 | -6 | -13 | 12 | 13 | · | ·
CC(=O)OC1CCC2(C)C(CCC3C4CC(N5CC5)C(C(C)=O)C4(C)CC(=O)C32)C1 (stereo not given) | 12 | 0 | 24 | 6 | 8 | -12 | · | ·
O=C(NC1CCCCC1)N1Cc2ccccc2-n2nncc2C1 | 12 | -24 | -1 | 5 | -4 | -14 | · | ·
CCCCCSc1cc(OC)c(CCN)cc1OC | 0 | -2 | -2 | 11 | 39 | -15 | · | ·
COC(=O)C1=C(c2ccc(-c3ccccc3)c(F)c2)C[C@@H]2CC[C@H]1N2C(=O)N1CCOCC1 | -11 | 12 | 12 | 64 | 23 | 1 | · | ·
